From PubChem BioAssay AID1851 (National Center for Advancing Translational Sciences (NCATS), 2009)
Where “and” joins values, the source holds several entries; their conditions need not be identical. Identical values can stand only once. In all, about 16,000 compounds went through this assay and about 2,600 (16%) were called active. Inconclusive results (about 20%) are left out. Calls follow the shape of the dose curve; as a rule, active = well fitted curve in the direction sought with a large enough effect; inconclusive = small, poorly fitted or top-dose-only effect, or effect the other way; inactive = no such curve, though single readings can be large or run the other way. A selection follows. Some structures have more than one record in an assay (separate samples or runs), and their calls can disagree.

target: Cytochrome P450 2D6 (Homo sapiens) (UniProt P10635); experiment: Cytochrome panel assay with activity outcomes; conditions: recombinant CYP, pro-luciferin dealkylation, luminescence, p450-cyp2d6; series mostly up to 57.1 µM; activity, negative = inhibition: at the top concentration
Sequence (P10635 whole entry, looked up): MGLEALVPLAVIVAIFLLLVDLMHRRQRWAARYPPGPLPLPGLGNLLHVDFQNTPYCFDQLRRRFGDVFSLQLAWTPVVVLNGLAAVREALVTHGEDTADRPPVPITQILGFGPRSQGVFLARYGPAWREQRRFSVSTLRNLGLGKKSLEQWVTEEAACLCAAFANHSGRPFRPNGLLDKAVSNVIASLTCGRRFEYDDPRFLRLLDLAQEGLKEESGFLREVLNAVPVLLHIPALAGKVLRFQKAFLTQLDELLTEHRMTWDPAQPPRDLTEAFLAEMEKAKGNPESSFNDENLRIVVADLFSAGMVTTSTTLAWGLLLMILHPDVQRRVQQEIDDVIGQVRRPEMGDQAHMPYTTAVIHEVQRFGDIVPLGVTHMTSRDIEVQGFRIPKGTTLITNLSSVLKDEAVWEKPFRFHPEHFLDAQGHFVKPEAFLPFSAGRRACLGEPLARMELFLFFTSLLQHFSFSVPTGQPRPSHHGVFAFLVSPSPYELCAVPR
% is scaled to controls: 0 for no effect and ±100 for the full control effect.

| SMILES | activity, negative = inhibition | AC50 |
| --- | --- | --- |
| COc1ccc(CCN2C(=O)C(O)=C(C(=O)c3ccco3)C2c2cccs2)cc1OC (configuration not stated) | -8.35% (inactive) | – |
| CCOC(=O)CCN1C(=O)[C@H]2[C@H]3[C@H](O)[C@H](O)C/C(=N/OC/C=C(\C)CCC=C(C)C)[C@@H]3CC[C@@H]2C1=O | 0.883% [at 11.4 µM] (inactive) | – |
| O=C1C=C(Nc2ccc(Cl)cc2)CC(c2ccc(Cl)cc2)C1 (configuration not stated) | – | 8.91 µM (active) |
| COc1nc(Cl)nc(Cl)c1Cl (tested in a mixture with another compound) | 10.4% [at 11.4 µM] (inactive) | – |
| COC(=O)N/N=C\C=C\c1ccc2c(c1)OCO2 | – | 11.2 µM (active) |
| CCOc1ccc(-c2nnn(CC(=O)Nc3cc(OC)ccc3OC)n2)cc1OCC | -15.6% (inactive) | – |
| O=C(CSc1nc2ccccc2o1)NC(=O)NCc1ccccc1 | -3.58% (inactive) | – |
| Oc1cccc2ccc(SSc3ccc4cccc(O)c4n3)nc12 | -0.179% [at 11.4 µM] (inactive) | – |
| O=C(CSc1nnc(-c2ccccn2)n1Cc1ccco1)Nc1ccc2c(c1)OCO2 | -27.1% (inactive) | – |
| CCCN1CNC(=S)N(c2cccc(C)c2C)C1 | -4.4% (inactive) | – |
| COc1ccc2[nH]cc(CCNc3ncncc3-c3ccccc3CN(C)C)c2c1 | – | 10 µM (active) |
| N#C/C(=C\NC(=S)c1ccncc1)c1nc2ccccc2s1 | -9.99% [at 11.4 µM] (inactive) | – |
| CN(c1ccc(C(=O)NCc2ccccn2)cc1)S(C)(=O)=O | 0.808% (inactive) | – |
| O=C1c2ccccc2C(=O)N1CC(=O)N1c2ccccc2CCc2ccccc21 | -0.19% (inactive) | – |
| NC(=O)c1ccc([N+](=O)[O-])cc1SCc1ccccc1 | -17.9% (inactive) | – |
| Cc1noc(C)c1C(=O)N1CCC2(CCCN(C(c3ccccc3)c3ccccc3)C2)CC1 | – | 2 µM (active) |
| COc1ccc(-c2nc3cnc(N4CCN(C)CC4)nc3n(C3CC3)c2=O)cc1 | 5.09% (inactive) | – |
| Fc1ccc(COc2ccc(Br)cc2CNCc2ccncc2)cc1 | – | 0.126 µM (active) |
| COc1ccc(/C=N/n2cnc3c([nH]c4ccc(Br)cc43)c2=O)cc1CN1CCOCC1 | -11.5% (inactive) | – |
| Cc1nc(SC2CC(=O)N(c3ccc([N+](=O)[O-])cc3)C2=O)nc2c1CCCC2 (configuration not stated) | -1.33% (inactive) | – |
| C/C(Cl)=C\Cn1c(N2CCCC2)nc2c1c(=O)[nH]c(=O)n2C | -1.19% (inactive) | – |
| COc1ccc(C(=O)c2ccc(OC)c(OC)c2)cc1OC | -16.3% (inactive) | – |
| CCCc1ncc(C[n+]2ccccc2C)c(N)n1 | -3.66% [at 25.6 µM] (inactive) | – |
| C=CCC(NCc1ccco1)c1ccc(OC)cc1 (configuration not stated) | – | 5.01 µM (active) |
| C/C(CC(=O)Nc1cc(Cl)ccc1Cl)=N\NC(N)=S | -29.8% (inactive) | – |

| SMILES | activity, negative = inhibition | AC50 |
| --- | --- | --- |
| CCN(CC)c1ccc(NC(=O)c2cccc(F)c2)c(C)c1 | -21.3% (inactive) | – |
| CCc1nc(SCC(=O)NCCc2ccccc2)c2oc3ccccc3c2n1 | -12.7% (inactive) | – |
| Cc1cc(Cl)nc2ccc(Cc3ccc4nc(Cl)cc(C)c4c3)cc12 | -2.9% [at 11.4 µM] (inactive) | – |
| CC1=NS(=O)(=O)c2cc(Cl)ccc2N1 | – | inactive and 7.94 µM (active) |
| COc1ccc(S(=O)(=O)N(CC(=O)NCC2CCCO2)c2ccc(F)cc2)cc1OC (configuration not stated) | -5.47% (inactive) | – |
| O=c1cc(-c2ccccc2)[nH]n1-c1ccc([N+](=O)[O-])cc1 | 0.207% (inactive) | – |
| Nc1nnc(CC(=O)N/N=C/c2cccc([N+](=O)[O-])c2)s1 | -21.2% (inactive) | – |
| O=C(O)c1cc([N+](=O)[O-])ccc1NCCCc1ccccc1 | -2.49% (inactive) | – |
| CCOC(=O)COc1cc(OCC(=O)OCC)c2c(=O)cc(-c3ccccc3)oc2c1 | 32.3% (inactive) | – |
| O=c1c(-c2ccccc2)nc2cnc(N3CCOCC3)nc2n1-c1ccccc1 | -6.6% (inactive) | – |
| Cc1nn(Cc2c(F)c(F)c(F)c(F)c2F)c(C)c1NC(=O)c1c(-c2ccccc2)nn(-c2ccccc2)c1C | 3.5% (inactive) | – |
| O=C1N=C(N2CCC(Cc3ccccc3)CC2)S/C1=C/c1cn[nH]c1-c1ccccc1 | -18.3% (inactive) | – |
| CCOC(=O)Cc1csc(NC(=O)c2ccc(Cl)nc2)n1 | -18.4% (inactive) | – |
| CC(NC(=O)CSc1nc(=O)cc(N)n1CCc1ccccc1)c1ccccc1 (configuration not stated) | -5.67% (inactive) | – |
| O=C(Nc1cccc(-c2cn3cccnc3n2)c1)c1ccco1 | -3.97% (inactive) | – |
| CCCCCn1c(CN2CCN(c3cc(Cl)ccc3C)CC2)nc2c1c(=O)[nH]c(=O)n2C | – | 8.91 µM (active) |
| CN(Cc1ccco1)c1ncnc2ccc(-c3ccc4c(c3)OCO4)cc12 | – | 1.58 µM (active) |
| Cc1cc(NC(=S)NC(=O)CC(C)C)ccc1Br | – | inactive |
| C=CC[C@@H]1C=C[C@H](O/N=C\[C@@H](C)[C@H](OCc2ccccc2)C(C)C)[C@H](CO)O1 | -3.33% [at 11.4 µM] (inactive) | – |
| Cc1ccc(C(=O)NC(=S)N2CC(C)OC(C)C2)cc1[N+](=O)[O-] (configuration not stated) | -2.21% (inactive) | – |
| C=C[C@]1(C)C[C@H](OC(=O)CO)[C@]2(C)C3C(=O)CC[C@]3(CC[C@H]2C)[C@H](C)[C@H]1O (some centres not stated) | -10.6% [at 11.4 µM] (inactive) | – |
| COc1cc(OC)c(C2N(c3cc(C)on3)C(=O)C3CCCN32)cc1OC (configuration not stated) | 12.7% (inactive) | – |
| CCOC(=O)C1=C(c2ccccc2)OC(N)=C(C#N)C1c1ccc(Cl)s1 (configuration not stated) | -27.2% (inactive) | – |
| CC(=O)N[C@@H](CC(=O)O)C(=O)O | -0.495% [at 25.6 µM] (inactive) | – |
| CC(C)(C)N1C(=O)[C@H]2[C@@H]3[C@H](O)C=CC(=O)[C@H]3CC[C@H]2C1=O | 7.58% [at 11.4 µM] (inactive) | – |

| SMILES | activity, negative = inhibition | AC50 |
| --- | --- | --- |
| COc1cccc(-c2ccc3ncnc(N(C)Cc4ccco4)c3c2)c1 | – | 10 µM (active) |
| Cc1ccc(Sc2nc(-c3ccccc3)ccc2C#N)cc1 | 14.4% (inactive) | – |
| COc1ccccc1CN1CCC2(CC1)CCN(C(=O)c1c(C)noc1C)CC2 | – | 7.94 µM (active) |
| COc1ccc(-c2cc([C@H](O)[C@@H]3CCCCN3)c3ccccc3n2)cc1 | – | 3.16 µM (active) |
| O=c1[nH]c2cc(Cl)ccc2c(O)c1-c1cccc(Oc2ccccc2)c1 | – | 6.31 µM (active) |
| Cn1cc(-c2nc3cnc(Oc4ccccc4)nc3n(C3CC3)c2=O)c2ccccc21 | -3.06% (inactive) | – |
| CC1(C)Oc2ccc(NC(=O)c3ccco3)cc2O1 | -8.3% (inactive) | – |
| Cn1cccc1C(=O)N1CCC2(CCCN(c3ccccc3)C2)CC1 | -4.1% (inactive) | – |
| C#CCOCCCC(=O)O | 15.7% [at 11.4 µM] (inactive) | – |
| NC1=C2NC=N[C@@H]2N(C/C=C\c2ccccc2)C=N1 | -12.6% [at 11.4 µM] (inactive) | – |
| CC1(C)CC(=O)C(C=NCCN2CCN(C(=S)Nc3ccc(F)cc3)CC2)=C(O)C1 | -0.562% (inactive) | – |
| Cc1cnn(CCC(=O)NNC(=S)Nc2ccc(F)cc2)c1 | 3.17% (inactive) | – |
| CCN(CC)CCn1c(=S)[nH]c2cc3c(cc2c1=O)OCO3 | – | 0.631 µM (active) |
| C=CCNC(=O)c1csc(-c2ccccc2)n1 | 17.1% (inactive) | – |
| COC(=O)C/C=C\[C@@H](C)[C@@H](/C=N\O[C@@H](C)c1cn([C@H]2COC[C@H]2O)nn1)NS(=O)(=O)c1ccc(C)cc1 | 5.15% [at 11.4 µM] (inactive) | – |
| O=C(c1ccc2c(=O)n(CC3CCCO3)c(=S)[nH]c2c1)N1CCN(c2ccccc2)CC1 (configuration not stated) | -17.4% (inactive) | – |
| C/C(=C\c1ccc(Cl)cc1)C(C)(C)C(=O)O | 6.46% [at 11.4 µM] (inactive) | – |
| O=C(NC(=S)Nc1cccc(Cl)c1N1CCCCC1)c1cccs1 | -11.5% (inactive) | – |
| N=c1sccn1CC(=O)Nc1cccc(Oc2ccccc2)c1 | – | 1 µM (active) |
| CC(C)N1CCN(c2ccc(OC[C@@H]3CO[C@@](Cn4cncn4)(c4ccc(Cl)cc4Cl)O3)cc2)CC1 | -9.52% [at 25.6 µM] (inactive) | – |
| CCOC(=O)C(NC(C)=O)C(=O)O (configuration not stated) | 24.2% (inactive) | – |
| c1ccc(-c2nc(CSc3n[nH]c(-c4cccs4)n3)cs2)cc1 | – | 1.12 µM (active) |
| CCOc1ccccc1NC(=O)C1Cc2ccccc2CN1S(C)(=O)=O (configuration not stated) | -15.2% (inactive) | – |
| CS(=O)(=O)Nc1cccc(-c2cncnc2-n2ccnc2)c1 | -7.9% (inactive) | – |
| CSc1cc2c(cc1C(F)(F)F)N(C(=O)Nc1cccnc1)CC2 | – | 31.6 µM (active) |

| SMILES | activity, negative = inhibition | AC50 |
| --- | --- | --- |
| CN(C)c1ccc(-c2cc(NCc3cccnc3)ncn2)cc1 | -15.4% (inactive) | – |
| C=CCN(CC=C)C(=S)Nc1ccccc1 | -8.91% (inactive) | – |
| O=C(Nc1ccccc1)[C@@]12C[C@@H]1/C(=N/O)c1ccccc1O2 | -2.77% (inactive) | – |
| O=C1OCc2cccc3cccc1c23 | 12.5% (inactive) | – |
| Cc1cccn2c(/C=N/OCc3cccc(F)c3)c(-c3ccc(Cl)cc3)nc12 | -23.8% (inactive) | – |
| FC(F)(F)c1nnc2c(Sc3ccccc3)nc3ccc(Cl)cc3n12 | 7.73% (inactive) | – |
| COc1ccc(NC(=O)N2CCCC3(CCN(C(=O)c4cc(C(F)(F)F)cc(C(F)(F)F)c4)CC3)C2)cc1 | 3.95% (inactive) | – |
| CCCCCCCCCCCCCCSCC(=O)O | 13.5% (inactive) | – |
| Cn1c(=O)c2c(nc(C(=N)SCC(=O)O)n2C)n(C)c1=O | 1.35% [at 11.4 µM] (inactive) | – |
| COC(=O)c1cc(=O)n(C2CC2)c(=NC2CC2)s1 | – | inactive |
| CC(=O)[C@H]([C@@H](c1ccccc1)N1CCOCC1)N1CCOCC1 | -3.05% [at 11.4 µM] (inactive) | – |
| CN1CCN(c2ncc3nc(-c4ccccc4)c(=O)n(Cc4ccc(F)cc4)c3n2)CC1 | -0.95% (inactive) | – |
| COCCNc1ccnc(-c2ccccc2C)n1 | -6.07% (inactive) | – |
| CCCCCC1=C2CNC(CC(C)C)(C(=O)OC)C=C2C(C)C1=O (configuration not stated) | – | 5.01 µM (active) |
| COn1c(-c2ccccc2)nc2c1CCc1nonc1-2 | -10.9% (inactive) | – |
| CCN1CCc2c(sc(N)c2C(N)=O)C1 | -8.92% (inactive) | – |
| O=C(c1ccco1)N1CCC2(CC1)CN(C(c1ccccc1)c1ccccc1)C2 | – | 1.26 µM (active) |
| O=c1c2c(nc3c(-c4ccccc4)c[nH]n13)CCC2 | -7.88% (inactive) | – |
| CCN1CCN(C(=O)C2c3cc(OC)c(OC)cc3C(=O)N3CCc4ccccc4C23)CC1 (configuration not stated) | 6.87% (inactive) | – |
| CN(Cc1ccco1)c1nc(-c2ccc3c(c2)OCO3)nc2ccccc12 | – | 10 µM (active) |
| O=C(CCc1nc2ccccc2c(=O)[nH]1)OCC(=O)N1CCN(S(=O)(=O)c2ccccc2)CC1 | -21.3% (inactive) | – |
| COc1ccc(CCNC(=O)c2ccccc2NC(=O)c2ccco2)cc1OC | -17.1% (inactive) | – |
